# In all, about 340,000 compounds went through this assay and about 6,400 (1.9%) were called active. Another 4% or so got no clear call; they are omitted. This is one part of a sample in which actives are shown more often than they occur. Values without a mark were called inactive. Calls follow the shape of the dose curve; as a rule, active = well fitted falling curve with a large enough effect; inconclusive = small, poorly fitted or top-dose-only effect; inactive = no such curve, though single readings can be large or run the other way.
# Target: ATP-dependent Clp protease proteolytic subunit (Bacillus subtilis (strain 168)) (UniProt P80244)
# Assay: qHTS Assay for Activators of ClpP; also: the source files actives as falling curves though it sought activators and does not explain the sign; nearly all actives have a fitted effect of over 65% in size
# Settings: purified B. subtilis ClpP, FRET peptide cleavage, 20 min; series mostly up to 57.5 µM; activity change, negative = active: at the top concentration
# Excerpt: The Clp protease proteolytic subunit (ClpP) is the core unit of the Clp complex belonging to the peptidase family S14 that hydrolyzes protein into small peptides in the presence of ATP and magnesium. It is ubiquitously expressed and is the major protease in bacteria. […] Unlike common antibiotics that simply interfere with the essential enzyme activity, ADEP binding activates the ClpP core in the absence of the regulatory Clp-ATPases leading to uncontrolled proteolysis and eventually cell death. Activators binding to the docking site on ClpP can also block formation of the ClpXP and ClpA/C-P holoenzyme complexes interfering with the normal biological functions of ClpP and thus have the potential to become new anti-microbials.
# To identify activators of ClpP, a FRET based quenching reversal assay was developed using a purified B. subtilis ClpP and a decapeptide substrate (FRET-FV). The FRET-FV is tagged with a fluorescent molecule amino benzoic acid (donor) at the N-terminus and a nitrotyrosine quencher (acceptor) at the C-terminus. FRET-FV cleaves upon activation of ClpP with ADEP treatement and reverses the quenching effect of the nitrotyrosine causing an increase in fluorescence emission signal at 430nm. This assay was used to screen the Molecular Libraries Small Molecule Repository (MLSMR).
# NIH Molecular Libraries Probe Production Centers Network [MLPCN]
# NIH Chemical Genomics Center [NCGC]
# Assay Submitter (PI): Michael Maurizi, National Cancer Institute
# Two and a half microL/well of purified enzyme solution (final concentrations 10 microg/mL B. subtilis ClpP in 100 mM Tris/HCl pH8, 100 mM KCl, 0.05% low protease BSA, 2.5% glycerol, 0.01% Tween-20 buffer) was dispensed into 1536-well assay plates (Greiner, black solid, medium-binding plates) with Aurora Discovery BioRAPTR Flying Reagent Dispenser (FRD, Beckton-Dickenson). Compound solution (23 nL) was transferred to the assay plate using Kalypsys pin tool equipped with a 1536-pin tool. […] FRET signals at time 0 and after 20 min room temperature incubation were obtained using the PerkinElmer Envision plate reader with 320nm excitation and 430nm emission filters. Delta FRET value (Time 20 - Time 0) was calculated and normalized to the delta FRET value of positive control ADEP (5.8 microM final concentration) and negative control DMSO and no enzyme wells.
# Potency is read from the fitted curve at half-maximal effect.
# Chain of ATP-dependent Clp protease proteolytic subunit (Bacillus subtilis (strain 168)) (P80244 whole entry, looked up): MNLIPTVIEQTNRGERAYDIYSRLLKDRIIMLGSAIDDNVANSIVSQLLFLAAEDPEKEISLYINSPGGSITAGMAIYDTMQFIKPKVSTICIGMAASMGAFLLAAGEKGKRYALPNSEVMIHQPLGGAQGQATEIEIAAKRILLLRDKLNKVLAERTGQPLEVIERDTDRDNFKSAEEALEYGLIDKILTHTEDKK
Compound,"activity change, negative = active [%]",Potency
COc1ccc(-c2csc(NC(=O)c3ccc(N4C(=O)CCC4=O)cc3)n2)cc1OC,–,14.1 µM (active)
Cc1cc(=O)oc2cc(OC(C)C(=O)NCCc3ccc(S(N)(=O)=O)cc3)ccc12 (configuration not stated),3.63,–
CC(=O)c1ccc(-c2cnc3c(NC=O)cc(-c4cccc(NS(C)(=O)=O)c4)cn23)cc1,-17.7,–
CCOC(=O)[C@]12CCC=C1N(Cc1ccco1)C(=O)[C@H](CC(=O)NCc1cccc(C(F)(F)F)c1)C2,-6.96,–
N=c1oc2ccccc2cc1C(=O)NCc1ccccc1,0.202,–
CC(=O)Nc1cc(C(=O)NCc2ccc(F)cc2)ccc1Sc1ccc(F)cc1,0.223,–
COc1cccc(C(=O)Nc2ccc(NC(=O)c3ccco3)cn2)c1,–,14.1 µM (active)
CCN1CCN(C(=O)CN(C)S(=O)(=O)c2ccc(OC)cc2)CC1,1.17,–
CCOCCCNC(=O)c1cn(CC)c2ccc(S(=O)(=O)N3CCc4ccccc4C3)cc2c1=O,-0.751,–
CN(C(=O)c1cc2c(=O)n3ccccc3nc2s1)C1CCCCC1,–,3.16 µM (active)
O=C(NCc1cccnc1)c1cn(-c2ccccc2)nc1-c1cccs1,-27.6,–
Cc1ccc(S(=O)(=O)NN=C2CC(C)(C)CC(=O)C2(C)C)cc1,-0.103,–
CCOC(=O)c1cc2cc(OC)ccc2n1C1CCN(C)CC1,4.63,–
CC(=O)c1c(C)[nH]c(C(=O)COc2ccc3c(C)cc(=O)oc3c2)c1C,-6.06,–
CCOc1ccccc1Nc1ccc(C(=O)O)cc1[N+](=O)[O-],-0.992,–
CCc1ccc(-c2cc(C(=O)NCc3ccco3)c3ccccc3n2)s1,–,28.2 µM (active)
Cc1ccccc1NC(=S)N(CCCN1CCOCC1)Cc1cccs1,–,28.2 µM (active)
COc1ccc(OC)c(NC(=O)C2(C)CCN2C(=O)Cc2ccccc2)c1 (configuration not stated),1.9,–
CC1(Oc2cccc(F)c2)CCN(Cc2ccccc2OC(F)F)C1 (configuration not stated),0.0673,–
CN1OC[C@@H]2CN(C(=O)c3cccnc3)[C@H](c3ccc(N4CCCCC4)cc3)C[C@@H]21,-5.72,–
CC1(C(=O)NS(=O)(=O)c2cccc(F)c2)CCN1C(=O)Cc1cc(F)ccc1F (configuration not stated),0.531,–
CCCC(=O)Nc1cc(OCC)c(NC(=O)NC2CCCCC2)cc1OCC,0.317,–
Clc1cccc[n+]1CCCC[n+]1ccccc1Cl,-3.17,–

Compound,"activity change, negative = active [%]",Potency
Cc1ccc(S(=O)(=O)N2[C@@H](Cc3ccccc3)CO[C@H]2CC(=O)OCc2ccccc2)cc1,-0.866,–
CCOC(=O)CSc1nnc(CNC(=O)c2cccs2)n1-c1cc(OC)ccc1OC,-0.328,–
O=C(NCCCO)c1nn(-c2ccc(Cl)cc2)nc1CO,–,14.1 µM (active)
COc1ccc(CCNC(=O)Cc2ccc(C)cc2)cc1OC,-6.51,–
Cc1cn([C@H]2C[C@H](O)[C@@H](/C=C/C(=O)NCCCc3ccccc3)O2)c(=O)[nH]c1=O,-2.25,–
CCCCCCCCN1C(=O)[C@H](CC(=O)NCC23CC4CC(CC(C4)C2)C3)C[C@@]2(C(=O)OC)CCCCC=C12,-1.46,–
COc1ccccc1Nc1cc(C(=O)NCCCN(C)C2CCCCC2)c2ccccc2n1,-1.71,–
COc1cccc(OCc2cc(/C=N/NC(=O)c3nc(Cl)c(Cl)c(N)c3Cl)ccc2OC)c1,-23.6,–
NS(=O)(=O)c1ccc(NC(=O)COC(=O)c2c3c(nc4ccccc24)/C(=C\c2ccc4c(c2)OCO4)CCC3)cc1,-0.175,–
O=C(Nc1ccc2nc(SCC(=O)N3CCCc4ccccc43)sc2c1)c1ccc(F)cc1,–,28.2 µM (active)
C=Cc1ccc(C(=O)N2CCCC(CCC(=O)N3CCN(c4ccccn4)CC3)C2)cc1 (configuration not stated),-5.05,–
O=C(O)c1cnn2c(C(F)(F)F)cc(-c3ccccc3)nc12,–,0.631 µM (active)
CCN(CC(=O)Nc1ccccc1OC)C(=O)Cn1cnc2ccccc2c1=O,0.736,–
COc1cccc(CNC(=O)c2ccc3c(c2)sc2nc(-c4cccc(OC)c4)cn23)c1,4.44,–
CN(Cc1ccccc1)C(=O)[C@@H]1CCCN1C(=O)[C@@H]1CCCN1C(=O)c1c(F)cccc1F,1.37,–
CC(=O)Nc1cc(-c2ccc(N3CCN(C)CC3)cc2)cn2c(-c3ccc(F)cc3)cnc12,-15,–
Cc1nn(CC(=O)N2CCN(c3cccc(C(F)(F)F)c3)CC2)c(=O)c2cc3sccc3n12,-1.4,–
NC(=O)C1CCN(C(=O)COc2ccc3c4c(c(=O)oc3c2)CCC4)CC1,4.67,–
COC(=O)CSc1nc(C)c2ccc(OC)cc2n1,–,25.1 µM (active)
CCCCc1ccc(S(=O)(=O)NC(=O)C2(C)CCN2C(=O)c2ccccc2)cc1 (configuration not stated),-2.77,–
Cc1cccc(C)c1NC(=O)C(c1cccc(F)c1)N1CCN(C)CC1 (configuration not stated),-0.808,–
Cc1cccc(C(=O)Nc2ccc(-c3nc4ncccc4o3)cc2C)c1,–,35.5 µM (active)
COCCN(Cc1ccco1)C(=O)Cn1ncc2c([nH]c3ccccc32)c1=O,4.44,–

Compound,"activity change, negative = active [%]",Potency
CCC(C)N(c1ccc(/C=C/c2ccnc3ccccc23)cc1)C(C)CC (configuration not stated),-0.824,–
O=C(NCCCN1CCOCC1)c1cn(-c2ccccc2)nc1-c1ccc(F)cc1,-21.8,–
CCc1ccc(-c2cc(C(=O)NN3CCN(C)CC3)c3ccccc3n2)cc1,–,31.6 µM (active)
C[C@@H]1CN([C@H](C)CO)C(=O)c2cc(-c3ccc(F)cc3)cnc2O[C@H]1CN(C)C(=O)c1ccc(F)cc1,-3.91,–
CCOc1ccc(Cl)cc1-c1cc(C(=O)NCc2cccs2)[nH]n1,0.129,–
CC1(C(=O)NCc2cccc3ccccc23)CCN1Cc1ccc(-c2ccccc2)o1 (configuration not stated),-22.3,–
O=C(Nc1cccc2ccccc12)NC1CC1,3.85,–
CCC(C)(C)C1CCC(=NNC(=O)c2ccc(Br)o2)CC1 (configuration not stated),–,25.1 µM (active)
COCCn1c(=NC(=O)c2ccccc2[N+](=O)[O-])sc2cc(S(C)(=O)=O)ccc21,2.07,–
CCCCNC(=O)c1nc(C2CCN(S(=O)(=O)c3ccc(F)c(F)c3)CC2)oc1-c1cccc(C(F)(F)F)c1,-16.5,–
O=C1Nc2ccccc2-n2nnnc2C1N1CCN(c2cccc(C(F)(F)F)n2)CC1 (configuration not stated),-20,–
NC(=O)c1c(Nc2nc3c(F)cccc3s2)sc2c1CCCC2,-15.4,–
CC(C)NC(=O)C1(C)CCCCN1Cc1cccc(C(F)(F)F)c1 (configuration not stated),1.93,–
COc1ccc(NC(=O)c2cc(-c3ccc(C)o3)nc3ccccc23)cc1,-0.804,–
COc1ccccc1NC(=S)N1CCC(NC(=O)C23CC4CC(CC(C4)C2)C3)CC1,-2.04,–
Cc1cc(NC(=O)Cn2nc(C(F)(F)F)c3c2CCCC3)no1,–,28.2 µM (active)
CCOC(=O)[C@]12CCCC=C1N(Cc1ccc3c(c1)OCO3)C(=O)[C@H](CC(=O)N1CCN(C(=O)c3ccco3)CC1)C2,-3.46,–
O=C(Oc1cccnc1)c1cc2ccccc2oc1=O,–,28.2 µM (active)
O=C(c1ccccc1)N1CCN(c2cc(-c3ccccc3)nc3cc(-c4cccc(Cl)c4)nn23)CC1,-45.3,–
COc1ccc(CCNC(=O)c2ccc3c(c2)nc(C)n3-c2ccc(Br)cc2)cc1OC,-1.76,–
COc1ccc(-c2cc(-c3ccc(F)cc3)nc3c2COc2ccccc2-3)cc1,4.12,–

# From PubChem BioAssay AID651965 (National Center for Advancing Translational Sciences (NCATS), 2013)
